# HCV inhibitor: qHTS Assay for Inhibitors of Hepatitis C Virus (HCV); Huh7.5.1 HCVcc-Cre infection, luciferase reporter, 44 h; Potency, µM (doses to about 41.8 µM), without a hit: at the highest dose activity change, negative = inhibition, hits mostly inhibitors; 3.4% of 340,000 active; further: potency means the concentration at half of the fitted maximal effect
#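 Seed cells (1,000/well) for 4 h; treat with compound and infect with HCVcc-Cre, moi about 0.5. Incubate 44 h, then detect luciferase activity.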
# FMDV antiviral: High Throughput Screening for Foot and Mouth Disease Virus Antivirals | FMDV antiviral cell-based qHTS | AID 1159524, 2015 | Potency, µM (titrated, usually from 57.9 µM), for inactives: top-dose activity change, negative = inhibition, hits mostly inhibitors | 1.2% of 410,000 active; calls by dose curve; tested in HEK293T cells; further: read-out not given here; potency means the concentration at half of the fitted maximal effect; nearly all actives have a fitted effect of over 45% in size
# VACV mCherry inh: qHTS for Stage-Specific Inhibitors of Vaccinia Orthopoxvirus: mCherry Reporter Primary qHTS | 0.63% of 310,000 active | AID 720579, 2013 | Potency, µM (series often up to 36.5 µM), for the others: at the highest dose activity change, negative = inhibition, usual class: inhibitors | Vaccinia virus mCherry reporter infection, fluorescence; calls by dose curve; tested in A549 cells; further: potency means the concentration at half of the fitted maximal effect; nearly all actives have a fitted effect of over 35% in size
# VACV Venus inh: qHTS for Stage-Specific Inhibitors of Vaccinia Orthopoxvirus: Venus Reporter Primary qHTS; 0.46% of 330,000 active; AID 720580, 2013; Potency, µM (doses to about 36.5 µM), for inactives: at the top dose activity change, negative = inhibition, most hits filed as inhibitors; Vaccinia virus Venus reporter expression, fluorescence; calls by dose curve; tested in A549 cells; further: potency means the concentration at half of the fitted maximal effect; nearly all actives have a fitted effect of over 30% in size
# Sm TGR block: qHTS Assay for the Inhibitors of Schistosoma Mansoni Peroxiredoxins. Schistosoma mansoni thioredoxin glutathione reductase (TGR), Q962Y6. purified TGR, DTNB reduction, TNB absorbance 405 nm. Potency, µM (doses to about 114 µM), inactives show at the top dose activity change, negative = inhibition, hits mostly inhibitors. 3% of 360,000 active. AID 485364, 2010; further: potency means the concentration at half of the fitted maximal effect; nearly all actives have a fitted effect of over 60% in size
#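 TGR 20 nM + NADPH 100 uM (dispensed conc.), cpd preinc 15 min RT; start with NADPH (500 uM addition) then DTNB (15 mM addition). Kinetic TNB absorbance, 405 nm filter. Four-parameter Hill fit across titration.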
# HCMV inh: qHTS Assay for inhibitors of the human cytomegalovirus (HCMV); HFF cells, HCMV-luciferase reporter, 72 h; active compounds read low; activity change, negative = inhibition, % at 57.5 µM; 4.5% of 410,000 active; AID 1259415, 2018; in the data active means activity change below about -60%; inconclusive means no clear call, values can overlap the other calls; inactive means above about -39%
#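 After 16 h attachment at 37C, HFF cells received test compound and HCMV-luciferase (1 PFU/cell); reporter luminescence read 72 h later, data normalized against buffer-only and known inhibitor Salinomycin.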
# * = called active by the depositor; i = inactive; ? = inconclusive; · = no result shown; [ ] = dose if it differs, or a comment. This is a sample that favours compounds with a hit; in the whole collection about 9.3% have one here. Unless noted, the call rests on the fitted dose curve; in most records, active means well fitted curve in the direction sought with a large enough effect; inconclusive means small, poorly fitted or top-dose-only effect, or another doubt; inactive means no such curve, though single readings can be large; an effect the other way counts as inactive or inconclusive. On the % scale 0 is the no-effect control and ±100 the full control effect.
SMILES,HCV inhibitor,FMDV antiviral,VACV mCherry inh,VACV Venus inh,Sm TGR block,HCMV inh
Cc1ccccc1C(=O)N/N=C/c1ccc([N+](=O)[O-])s1,?,·,-22%,?,-35%,-96*
COc1ccc(-n2nc(C(=O)Nc3nc4ccc(OC)cc4s3)c3ccccc3c2=O)c(OC)c1,0%,·,·,·,-8%,·
COc1ccc(Nc2ccc(OC)cc2)cc1,1%,31%,?,8%,40µM*,31
O=C(NC1CC(=O)N(c2ccc(F)cc2)C1)c1ccc(S(=O)(=O)N2CCCCC2)cc1 (stereo unspecified),·,-23%,-10%,-16%,3%,?
Clc1ccc(Cn2ncc3c(N4CCN(c5ccccc5)CC4)ncnc32)cc1,·,13µM*,?,?,·,-102*
O=S(=O)(c1cccc(C(F)(F)F)c1)N1CCN(S(=O)(=O)c2ccc3c(c2)OCCO3)CC1,·,-29%,·,·,·,·
CCc1c(C)sc2c1CCN(C(=O)Nc1cc(OC)c(OC)c(OC)c1)C2c1ccccc1 (stereo unspecified),·,-12%,-28%,?,7%,-6
C=CCNC(=S)N/N=C/c1cn(C)c2ccccc12,35µM*,-3%,-25%,?,?,-5
O=C(c1cccnc1)N1N=C2CCCCCC2C1(O)C(F)(F)F (stereo unspecified),10%,-13%,-30%,-11%,·,20
CO/N=C/NC(=O)NOCc1ccc(Cl)cc1Cl,-17%,-12%,-13%,-24%,-3%,-17
CCOC(=O)c1c(C)[nH]c(C)c1S(=O)(=O)NCC(=O)Nc1ccc(C)cc1C,·,31%,-13%,-3%,-6%,1
O=C(NCc1ccccc1)C(c1ccccc1F)n1c(=O)c(-c2ccco2)nc2ccccc21 (stereo unspecified),·,-13%,-4%,-3%,·,126
Cc1cc(C)cc(OCC(=O)NNC(=O)c2ccccn2)c1,?,-12%,·,·,-1%,-97*
Cc1sc2nc(C3CC3)nc(SCC(=O)N3c4ccccc4CC3C)c2c1C (stereo unspecified),11µM*,-3%,·,·,9%,·
CN1CCN(C(=O)C2CCC(=O)N(Cc3cccc(C(F)(F)F)c3)C2)CC1 (stereo unspecified),-6%,-15%,-14%,-2%,7.9µM*,-7
O=C(CSc1nnnn1-c1ccccc1)NC(=O)NCc1ccco1,18%,0%,·,-26%,-26%,-20
COc1ccc(C)cc1NC(=O)c1ccccc1NS(=O)(=O)c1ccc(Cl)s1,?,-25%,·,·,·,-61*
COc1ccc(CN(CCC(c2ccc(F)cc2)C2CCOC(C)(C)C2)C(=O)c2ccco2)cc1 (stereo unspecified),?,?,-15%,-14%,-35%,-4
Cc1ccc(NS(=O)(=O)c2ccc(NC(=O)CSc3ccc(Cl)cc3)cc2)c(C)c1,?,0%,?,?,5%,51
Cn1ncc2c(O/N=C(\N)c3ccc(C(C)(C)C)cc3)ncnc21,5.6µM*,14µM*,i[7.34 µM],-12%[7.34 µM],2%,·
Cc1cc(C)c2cc(CN(Cc3ccco3)C(=S)NCC3CCCO3)c(=O)[nH]c2c1 (stereo unspecified),?,-8%,·,·,25µM*,-3
O=C1NC2(CCCCCC2)C(=O)N1Cc1ccc(Br)cc1,-10%,-11%,-2%,-15%,8%,10
Cc1ccc(CS(=O)(=O)c2nc3c(c(N(C)C)n2)CCCC3)cc1,16%,16%,?,?,-2%,-93*
C#CCOCCOCCOCCNc1nc(N2CCN(C(=O)CCCCCCCCCCNC(=O)[C@H](CCCCN)n3cc(C)nn3)CC2)nc(N2CCN(C(=O)CCCCCCCCCCNC(=O)[C@@H]([C@H](C)CC)n3cc(CCCCCN)nn3)CC2)n1,22µM*,·,·,·,25µM*,·
CCN1C(=O)/C(=C\c2ccc([N+](=O)[O-])s2)C(=O)NC1=S,·,·,·,·,2.8µM*,·
SMILES,HCV inhibitor,FMDV antiviral,VACV mCherry inh,VACV Venus inh,Sm TGR block,HCMV inh
CC(C)Oc1ccc(CNC(=O)CC(c2ccccc2)c2cc(Cl)ccc2O)cc1 (stereo unspecified),?,?,·,·,12%,-24
CC(C)(C)C(=O)COc1ccccc1[N+](=O)[O-],17%,10%,-20%,-1%,2%,?
CCc1cc(=O)oc2c3c(cc(OCC(=O)NC4CC4)c12)OC(C)(C)CC3,0.79µM*,-20%,-9%,-15%,5%,-10
CC1CCCCC1NC(=S)NC(=O)c1cccs1 (stereo unspecified),-8%,8%,·,·,22µM*,-32
O=C(/C=C/c1cn(-c2ccccc2)nc1-c1cccs1)NCCN1CCOCC1,14µM*,4%,0%[7.34 µM],-13%[7.34 µM],0%,-7
COc1ccc(/C=C2\SC(=S)N(CCC(=O)N3CCCCC3CCO)C2=O)cc1 (stereo unspecified),-16%,?,·,·,-9%,-84*
CC1=CC(=O)CC(C)(C)C1(O)/C=C/C(C)=C/C(=O)O (stereo unspecified),16%,-12%,16%,-8%,-1%,39
CC(=O)Nc1cccc(-c2cnc(N)c(C(=O)c3cccnc3)n2)c1,11µM*,-4%,13µM*,10µM*,·,·
COc1ccc(Nc2nc(N3CCCCC3)nc3ccccc23)c(OC)c1,?,-5%,-18%,-28%,-2%,-13
CCC(C)NC(=O)Nc1ccc(Br)cc1 (stereo unspecified),5%,6%,i,-15%,13%,?
C[C@H]1[C@H](C)CC[C@]2(C(=O)O)CC[C@]3(C)C(=CC[C@@H]4[C@@]5(C)C[C@@H](O)[C@H](O)C(C)(C)[C@@H]5CC[C@]43C)[C@H]12,0%[8.37 µM],0%,?,13µM*,-5%,·
Cn1cccc1C(=O)Nc1nc(-c2ccccn2)cs1,14µM*,-16%,·,·,0%,-88*
Cc1cc(NC(=O)c2ccccc2)ncc1NC(=O)c1ccco1,-2%,5%,i,-15%,22µM*,171
O=C(CSc1nccn1-c1ccc(Cl)cc1)N1CCCc2ccccc21,-15%,?,-14%,0%,15%,?
O=S(=O)(c1cccc2cccnc12)N1CCN(Cc2ccc3c(c2)OCO3)CC1,4%,?,7%,10%,-13%,?
CCOC(=O)CNC(=O)CSc1nnc(-c2ccco2)n1N,13%,-2%,·,·,-13%,-14
Cn1c(-c2ccccc2)c(CCO)c2ccccc21,-25%,-16%,·,·,-12%,9
Cc1ccc(-c2cc(C(=O)O)c3cc(Br)ccc3n2)o1,19%,27%,i,0%,2µM*,18
O=S1(=O)CCC(NS(=O)(=O)/C=C/c2ccccc2)C1 (stereo unspecified),11%,57%,i,-5%,14%,15

# High-throughput results: PubChem BioAssay, National Center for Advancing Translational Sciences (NCATS)
